Inconclusive results are not listed. The source made the active and inactive calls. The call rests on the fitted dose curve; in most records, active means well fitted curve in the direction sought with a large enough effect; inconclusive means small, poorly fitted or top-dose-only effect, or another doubt; inactive means no such curve, though single readings can be large or run the other way.
Test: qHTS screen for small molecules that inhibit ELG1-dependent DNA repair: SAR in Cell-Based Luciferin Counter Assay
Details: cell-based luciferase counter-screen, luminescence; series mostly up to 45.7 µM; activity change, negative = inhibition: at the top concentration
Description: Cancer cells divide rapidly compared to normal cells in the body. During cell division, cancer cells need to duplicate their genome by DNA replication. The failure of genome duplication leads to cancer cells' death. Therefore, inhibitors of DNA replication could specifically kill cancer cells. Based on this concept, many chemotherapeutic agents were developed and have been used to treat cancer patients. However, there are a limited number of agents available in the clinical setting, and some of those that do exist have low efficacy and severe side effects. Therefore, if we can find the compounds that effectively block DNA replication either by directly damaging DNA or by inhibiting other cellular mechanisms, the options for cancer treatment will be broadened. With this in mind, we developed a quantitative high-throughput ELG1-luciferase reporter gene assay. Small molecules that specifically block ELG1 function in response to DNA damage can be identified by monitoring the suppression of luciferase activity. Since ELG1 defines a pathway for repairing DNA damage, agents blocking ELG1 function can be used to sensitize cancer cells to chemotherapeutic agents whose mechanism of action involves the induction of DNA damage. This assays is a counterscreen, that is more specifically, a cell-based luciferase assay following treatment with putative ELG1 antagonists to eliminate luciferase enhancers/inhibitors NIH Molecular Libraries Probe Production Network [MLPCN] NIH Chemical Genomics Center [NCGC] MLPCN Grant: R03 MH092164 Assay Provider: Kyungjae Myung, NHGRI, NIH
3 uL of substrate reagent will be pipetted into each well in 1536-well white, solid-bottom plates using a FRD dispenser, followed by addition of 23 nL of DMSO or compounds by pintool. After compound addition, 1 µL of luciferase will be added into the wells. The plates will be read in a ViewLux CCD-based plate reader.

| SMILES | activity change, negative = inhibition |
| --- | --- |
| CCCC(=O)Oc1ccc2[nH]c(C(=O)c3cc4ccccc4[nH]3)cc2c1 | 83.3% (inactive) |
| Cc1cc2ncc(-c3ccccc3)nc2cc1C | 69.2% (inactive) |
| COc1ccc(-c2coc3cc(O)cc(O)c3c2=O)cc1 | 76.9% (inactive) |
| COc1ccc(-c2nc(-c3cccnc3)no2)cc1 | 49.3% (inactive) |
| Cc1ccc2c(c1)C/C(=C/c1ccc(N(C)C)cc1)C2=O | 70.2% (inactive) |
| O=c1[nH]c(=O)n([C@@H]2O[C@H](CO)[C@@H](O)[C@H]2O)cc1F | 58.2% (inactive) |
| c1cncc(CNc2ncnc3ccc(-c4ccoc4)cc23)c1 | -17.6% (inactive) |
| COc1ccccc1/C=C/c1nc2ccccc2s1 | 71.1% (inactive) |
| CN(Cc1ccco1)c1ncnc2ccc(-c3cccc(Cl)c3)cc12 | 15.3% (inactive) |
| CC(=O)Nc1sc2c(c1-c1nc3ccccc3s1)CCCNC2 | -7.56% (inactive) |
| CCCCCn1ncc2c3sc(C)cc3n(C)c2c1=O | 79.8% (inactive) |
| Oc1ccc(CCc2ccccc2F)c2cccnc12 | 39.3% (inactive) |
| CN(C)c1cccc(-c2ccnc(N3CCC(C(N)=O)CC3)n2)c1 | 98.7% (inactive) |
| COc1cc2c(cc1OC)C1C(=O)c3c(cc4c(c3O)C=CC(C)(C)O4)OC1CO2 (stereo not given) | -5.64% (inactive) |
| O=C(/C=C/C#Cc1cccc(NS(=O)(=O)c2ccccc2)c1)NO | -8.27% (inactive) |
| CN(C)c1ccc(N=Nc2ccc(/C=C/c3ccnc4ccccc34)cc2)cc1 | 56.3% (inactive) |
| Oc1cc2cc(-c3csc(-c4ccc(F)cc4)n3)cc3c2n1CCC3 | 57.7% (inactive) |
| O=C(Nc1ccccn1)c1sc2ccc([N+](=O)[O-])cc2c1Cl | 67.8% (inactive) |
| COc1ccc(C2=Nn3c(nnc3-c3ccccc3OC)SC2)cc1OC | 39.9% (inactive) |
| CN(C)c1ccc(/C=C2\CCc3ccccc32)cc1 | 64.8% (inactive) |

| SMILES | activity change, negative = inhibition |
| --- | --- |
| NC(=O)C1CCN(c2cc(-c3ccc4c(c3)OCCCO4)ncn2)CC1 | 62.6% (inactive) |
| COc1ccc(-c2cnc(-c3cccnc3)o2)cc1 | 76% (inactive) |
| CNC(=O)c1cc(-c2cccs2)on1 | 94.4% (inactive) |
| Cc1ccnc(NC(=S)N2CCN(c3ccc(N)cc3)CC2)c1 | 74.6% (inactive) |
| COc1cccc2oc(-c3ccccc3)cc(=O)c12 | 68.4% (inactive) |
| COc1cccc([C@@H]2Oc3ccc(OC)cc3C(=O)[C@H]2OC(=O)NS(=O)(=O)c2ccc(C)cc2)c1 | 75.9% (inactive) |
| CC(C)C(=O)SCCCCCCC(=O)Nc1nc(-c2ccccc2)cs1 | 54.7% (inactive) |
| CC(=O)Nc1ccc(/C=C/c2sc3ccccc3[n+]2CCCCI)cc1 | 74.8% (inactive) |
| CC(C)CN(C)c1ccc(/C=C2\C=Cc3ccccc32)cc1 | 69.7% (inactive) |
| O=C(Nc1ccccn1)c1sc2ccccc2c1Cl | -47.7% (inactive) |
| Nc1ccc2cccnc2c1 | 68.2% (inactive) |
| O=c1[nH]c(=O)n([C@@H]2C[C@H](O)[C@H](CO)O2)cc1C(F)(F)F | -13.5% [at 15.7 µM] (inactive) |
| Cc1noc(C)c1-c1ccc2ncnc(NCc3ccc(F)c(F)c3)c2c1 | 73.8% (inactive) |
| O=C(c1cc2ccccc2[nH]1)c1cc2cc(O)ccc2[nH]1 | 92.7% (inactive) |
| CC(=O)OCC1=C[C@H]2[C@@H]3C(C)(C)[C@]3(OC(C)=O)C[C@@H](C)[C@]2(O)[C@@H]2C=C(C)C(=O)[C@@]2(O)C1 | 81.2% (inactive) |
| COc1cc(C)c2c(=O)cc(-c3ccccc3)oc2c1 | 91.3% (inactive) |
| O=C(NC1CCCC1)c1cc(-c2cccs2)on1 | 106% (inactive) |
| COc1ccc(OC)c(-c2nnc3n2N=C(c2ccc(OC)c(OC)c2)CS3)c1 | 35.1% (inactive) |
| Cc1ccc2nc3sc(C(=O)NCc4ccco4)cc3cc2c1 | 56.4% (inactive) |
| CN(C)c1cccc(-c2nnc(N3CCC(C(N)=O)CC3)s2)c1 | 89.4% (inactive) |
